Reference: PubChem BioAssay AID493167 (Broad Institute, 2011)
Calls of active or inactive are those of the source.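 The calls were made as follows: active = signal falls and fitted half-maximal concentration is at most ten times the sample's top valid dose; inconclusive = flat fit with 30 to 70% inhibition, or poor fit; inactive = change in the rising direction, plus the rest.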

System: LuxS (S-ribosylhomocysteine lyase), bacterial
Test: S-ribosylhomocysteine lyase activity inhibition – biochemical, dry powder, set 3, absorbance, dose response (AID 493167)

SMILES | outcome
O=S(=O)(Nc1cccnc1)c1ccc(Oc2ccccc2)cc1 | inactive
Cc1noc(C)c1S(=O)(=O)Nc1ccc2c(c1)C(=O)N([C@@H](C)CO)C[C@@H](C)[C@@H](CN(C)Cc1ccc(Oc3ccccc3)cc1)O2 | inactive
O=S(=O)(Nc1ccccn1)c1ccccc1 | inactive
C[C@@H]1CN([C@H](C)CO)C(=O)c2ccccc2-c2ccccc2CO[C@@H]1CN(C)Cc1ccc(Oc2ccccc2)cc1 | inactive
